In PMC4336329 (PLoS ONE, 2015):
In all, about 310,000 compounds went through this assay and about 14,000 (4.5%) showed an effect of 50% or more. The effect is printed as a negative number. The sample as a whole holds a higher share of strong results than the screen did.

target: human ether-à-go-go-related gene (hERG) potassium channel (human, UniProt Q12809); experiment: primary screen, population patch clamp on CHO cells stably expressing hERG; higher = less effect of the substance
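Also: peak tail current of the secondary pulse compared with the same well before compound.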

human ether-à-go-go-related gene (hERG) potassium channel, sequence (Q12809 whole entry, looked up): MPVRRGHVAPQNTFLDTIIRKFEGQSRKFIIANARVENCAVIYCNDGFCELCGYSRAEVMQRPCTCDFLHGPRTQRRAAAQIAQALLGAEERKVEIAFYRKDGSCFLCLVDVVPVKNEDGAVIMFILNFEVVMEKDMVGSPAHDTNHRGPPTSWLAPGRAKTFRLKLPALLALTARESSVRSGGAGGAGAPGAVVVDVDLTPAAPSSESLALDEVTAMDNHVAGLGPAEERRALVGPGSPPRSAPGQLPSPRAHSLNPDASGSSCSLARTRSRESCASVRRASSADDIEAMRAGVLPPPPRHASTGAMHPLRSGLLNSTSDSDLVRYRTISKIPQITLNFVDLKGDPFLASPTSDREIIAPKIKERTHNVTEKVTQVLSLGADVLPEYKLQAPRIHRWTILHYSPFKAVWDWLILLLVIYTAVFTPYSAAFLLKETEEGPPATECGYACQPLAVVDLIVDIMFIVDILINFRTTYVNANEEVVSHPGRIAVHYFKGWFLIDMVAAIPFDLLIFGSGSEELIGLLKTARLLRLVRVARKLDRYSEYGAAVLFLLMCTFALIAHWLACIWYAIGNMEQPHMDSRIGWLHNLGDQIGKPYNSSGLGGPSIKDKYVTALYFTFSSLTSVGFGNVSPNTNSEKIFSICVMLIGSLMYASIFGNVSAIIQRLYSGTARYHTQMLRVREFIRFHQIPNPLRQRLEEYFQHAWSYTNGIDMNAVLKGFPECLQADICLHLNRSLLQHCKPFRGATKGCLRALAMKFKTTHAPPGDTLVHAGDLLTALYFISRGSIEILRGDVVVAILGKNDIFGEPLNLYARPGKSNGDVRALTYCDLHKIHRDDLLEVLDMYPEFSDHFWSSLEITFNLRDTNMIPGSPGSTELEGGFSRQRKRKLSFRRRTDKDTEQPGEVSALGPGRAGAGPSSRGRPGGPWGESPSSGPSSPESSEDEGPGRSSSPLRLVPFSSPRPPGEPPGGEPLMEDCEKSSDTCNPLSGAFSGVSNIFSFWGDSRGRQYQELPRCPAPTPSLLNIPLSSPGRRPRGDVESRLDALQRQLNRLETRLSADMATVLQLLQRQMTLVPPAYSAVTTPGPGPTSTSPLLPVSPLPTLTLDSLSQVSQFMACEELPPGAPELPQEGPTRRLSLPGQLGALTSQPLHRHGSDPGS

Row | SMILES | hERG current change (%, negative = inhibition) at 10uM [%]
1 | CCOc1ccc(NC(=O)CSc2nncn2C)cc1 | 18.7
2 | O=C(CN1C(=O)NC2(CCCc3ccccc32)C1=O)N1CCc2ccccc2C1 (stereo not shown) | -17.3
3 | O=CN1CC(=O)N(c2ccccc2)c2c([nH]c3ccccc23)C1 | -23.2
4 | COc1cc2c(c(OC)c1OC)-c1c(cc(OC)c(OC)c1OC)C[C@](C)(O)[C@@H](C)C2 | -73.7
5 | COn1c(-c2ccc(Cl)cc2Cl)nc2ncccc21 | -1.12
6 | Cc1cc(Cl)c(OCCCN2CCCCC2)c(Br)c1.O=C(O)C(=O)O | -68.1
7 | C#CCOCCOCCOCCNc1nc(N2CCN(C(=O)[C@H](CCCCN)n3cc([C@@H](N)CC(C)C)nn3)CC2)nc(N2CCN(C(=O)[C@H](CCCCN)n3cc([C@@H](N)CC(C)C)nn3)CC2)n1.Cl | 4.98
8 | CCN1CCN(c2oc(-c3ccco3)nc2C#N)CC1 | -24.1
9 | COCCn1c(=S)[nH]c2cc(C(=O)NCCc3ccccc3)ccc2c1=O | -2.2
10 | CSc1ccccc1NC(=O)N1CCCC(C(=O)c2ccc3c(c2)OCO3)C1 (stereo not shown) | -39.8
11 | O=c1[nH]c(CN2CCN(Cc3ccc4c(c3)OCO4)CC2)nc2ccccc12 | -58.9
12 | CC(C)(C)c1cnnn1-c1ccc(NC(=O)c2ccc3c(c2)OCO3)cc1 | -17.4
13 | COc1ccc(NC(=O)c2c(NC(=O)CCC(=O)O)sc(-c3ccccc3)c2C)cc1 | 5.27
14 | C/C=C/C1=CC(=O)C[C@H](c2ccc(Cl)cc2)C1 | -63.9
15 | CCOC(=O)C1CCN(C(=O)COc2ccc(Cl)cc2C)CC1 | -46.1
16 | Cn1c(SCC(=O)N2CCN(c3ccccc3)CC2)nnc1-c1c[nH]c2ccccc12 | -50.5
17 | O=C(CN(Cc1ccccc1)C(=O)CCC(=O)Nc1nccs1)NCc1ccc(F)cc1 | -1.38
18 | COc1cc2c(cc1OC)C1=C(C#N)CC/C(=N\S(=O)(=O)c3ccccc3)N1CC2 | -33.1
19 | CCOC(=O)NC(C(Cl)(Cl)Cl)S(=O)(=O)c1ccccc1 (stereo not shown) | -6.98
20 | O=C(CN1CCN(c2ccc(Cl)cc2)CC1)NCc1ccccc1 | -51.3
21 | Cc1ccc(C(=O)Cn2c(=N)n(CCN3CCOCC3)c3ccccc32)cc1.[Br-] | -59.9

Row | SMILES | hERG current change (%, negative = inhibition) at 10uM [%]
22 | CCOC(=O)c1cc2ccccc2nc1C | 5.32
23 | Cc1cc(C)n2nc(N)c(N=Nc3ccccc3)c2n1 | -3.32
24 | Cc1ccc(NS(=O)(=O)c2cc([N+](=O)[O-])ccc2NNC(=S)Nc2cccc(Cl)c2)c(C)c1 | 26
25 | CN(C)CCCNCC(=O)NN(c1ccccc1)c1ccccc1.O=C(O)C(=O)O | -17.4
26 | COc1ccc(CN2CCC(Oc3ccc(C(=O)NCc4ccccn4)cc3)CC2)c(F)c1 | -12.6
27 | O=c1[nH]c(CN2CCOCC2)nc2cc(Cl)ccc12 | -10.4
28 | Cc1ccc(S(=O)(=O)N2CCCCC2)cc1C(=O)N1CCN(CCO)CC1 | 3.41
29 | COc1cc(OC)c(OC)cc1CNC(=O)c1cc(=O)c2ccccc2o1 | 8.48
30 | COc1ccc(NC(=O)O/N=C/c2ccccc2)cc1 | -2.52
31 | COc1cc(C(=O)N2CCC(O)(c3ccccc3)CC2)cc(OC)c1OC | 14.7
32 | Cn1cccc1-c1nc2ccccc2n1C | -1.23
33 | CO/N=C/c1ccc(Oc2ccc(C)cc2)c([N+](=O)[O-])c1 | 12.1
34 | Cc1ccsc1C(=O)C1CCCN(Cc2cc(F)ccc2-n2cccn2)C1 (stereo not shown) | -82.9
35 | CCOC(=O)N1CCN(S(=O)(=O)c2ccc([N+](=O)[O-])cc2)CC1 | -23.9
36 | CCN(C(=O)COC(=O)c1ccc(C)c(S(=O)(=O)N2CCCCC2)c1)C1CCS(=O)(=O)C1 (stereo not shown) | -66.5
37 | CCOC(=O)c1ccc(-c2ccc(/C=C(\C#N)C(=O)NCc3cccs3)o2)cc1 | 18
38 | Cc1ccc(CN2CCN(Cc3cn[nH]c3-c3ccccc3)CC2CCO)o1 (stereo not shown) | -12.7
39 | O=C(NCC(O)c1ccc([N+](=O)[O-])cc1)c1cccc(S(=O)(=O)N2CCOCC2)c1 (stereo not shown) | -13
40 | CS(=O)(=O)c1ccc(C(=O)NCc2ccccc2F)cc1 | 6.24
41 | C=C[C@@]12CN(C)[C@H]3[C@H]1[C@@]1(C(=O)Nc4ccccc41)C1CC2[C@@H]3CO1 | 13
42 | COc1cc(-c2nnc3n(CCc4ccccc4)c(=O)c4ccccc4n23)cc(OC)c1OC | -19.7

Row | SMILES | hERG current change (%, negative = inhibition) at 10uM [%]
43 | O=c1c2cc(NC(=S)NCCCN3CCC(Cc4ccccc4)CC3)ccc2nc2n1CCCCC2 | -82.1
44 | COc1cccc(C(=O)Nc2sc(C(C)C)cc2C(N)=O)c1OC | -50.5
45 | O=C(O)c1cc(O)ccc1NC(=O)C1CCCO1 (stereo not shown) | -0.924
46 | O=C(NCc1ccc(F)cc1)c1c2c(nc3ccccc13)CCN(Cc1ccccc1)C2 | -22.2
47 | COc1ccc(C(=O)CCN2CCc3cc(OC)c(OC)cc3C2)cc1.Cl | -69.1
48 | COc1ccc(CNc2nc3ccccc3n2Cc2ccccc2)cc1OC | -44.7
49 | Cc1cc(NC(=O)CCC(=O)N(CC(=O)NC2CCCC2)c2ccc(Cl)cc2)no1 | -16.7
50 | COc1ccc(S(=O)(=O)Cc2ccc(C(=O)N3CCN(c4ncccn4)CC3)o2)cc1 | -16.8
51 | CC(C)(O)c1ccc2c(c1)CCC1C(C)(C(=O)O)CCCC21C (stereo not shown) | 4.17
52 | CC1CCCCN1C(=O)CN1CCC(c2nc3ccc(Cl)cc3[nH]2)CC1 (stereo not shown) | -60.2
53 | Cc1ccccc1CC(=O)N1CCCC(CNC(=O)c2ccc(F)cc2)C1 (stereo not shown) | -2
54 | O=C(COc1ccc(NC(=O)c2ccccc2[N+](=O)[O-])cc1)c1ccc(F)cc1 | 2.93
55 | CC(C)Cc1ccc(C(C)C(=N)N)cc1.Cl (stereo not shown) | -6.14
56 | Cc1cccc(Cn2c(SCCN3CCCCC3)nc3c2c(=O)[nH]c(=O)n3C)c1 | -79.1
57 | CCCCn1nnc(NC(=O)c2ccc([N+](=O)[O-])cc2Cl)n1 | -31.1
58 | COc1ccccc1NC(=O)Cn1c(CN2CCCCC2)nc2ccccc2c1=O | -43.7
59 | COc1ccccc1N1CCN(CCN2C(=O)C3CCCN3C2=O)CC1 (stereo not shown) | 12
60 | COc1ccc(NC(=S)N(CCN(C)C)C(C)c2ccco2)cc1Cl (stereo not shown) | -36.3
61 | COc1cc(O)c(C(CCN2CCCC2)c2cc(OC)c(OC)c(OC)c2)c(OC)c1 (stereo not shown) | -7.35
62 | Cc1nn(C(C)C(=O)NC(C)CCc2ccccc2)c(=O)c2cc3occc3n12 (stereo not shown) | -13.7
63 | COc1ccc(OC)c(N=Cc2c(O)c3ccccc3oc2=O)c1 | 12.9

Row | SMILES | hERG current change (%, negative = inhibition) at 10uM [%]
64 | CN(C(=S)Nc1ccc(SC(F)F)cc1)C(c1ccccc1)c1ccccc1 | -0.128
65 | O=C(N/N=C/c1ccoc1)c1cccc([N+](=O)[O-])c1 | 9.75
66 | O=C(CNC(=O)c1ccco1)NCC(=O)OCc1ccc(C(=O)Oc2ccc(Cl)cc2)cc1 | 9.73
67 | CCC(Sc1nc2ccccc2o1)C(=O)Nc1nnc(C)s1 (stereo not shown) | -12.4
68 | CCOC(=O)c1[nH]c2ccc(OCC)cc2c1NC(=O)CN1CCCC(C)C1 (stereo not shown) | -18.3
69 | CCCn1c(=N)c(S(=O)(=O)c2ccccc2)cc2c(=O)n3cccc(C)c3nc21 | 0.577
70 | Cc1cc(C(=O)N2CCC(C)CC2)on1 | 1.18
71 | CCOC(=O)c1[nH]c(C)c(C(=O)N2CCc3c([nH]c4ccccc34)C2c2ccccn2)c1C (stereo not shown) | -0.347
72 | N#CC1=C(c2ccc(-c3ccccc3)cc2)COC1=O | -15.1
73 | CCN1C(=NCc2ccc(OC)cc2)N[C@@H](CCc2ccccc2)[C@H](C(=O)NCc2ccc(OC)cc2)[C@H]1C | -65.4
74 | COc1ccc(-c2[nH]c(-c3ccc(F)cc3)nc2SCC(=O)NCc2ccco2)cc1OC | 18.8
75 | O=C1C=C(c2ccc(Cl)cc2)C(=O)N1Nc1ccccc1 | 13.1
76 | COc1ccc(-c2nn(-c3ccccc3)cc2/C=N/N2C(=O)CSC2=S)cc1 | -6.34
77 | O=C(O)c1ccccc1C(=O)N1CC=C(c2ccccc2)CC1 | 3.44
78 | CCOc1ccccc1CN1CCN(Cc2ccc(C)o2)C(CCO)C1 (stereo not shown) | -12.9
79 | Cc1cccc(CN2CCN(Cc3cccc(-n4cccn4)c3)CC2CCO)n1 (stereo not shown) | -45.7
80 | COc1ccc(-c2[nH]ncc2/C=N\NC(=O)c2ccc(C(C)(C)C)cc2)cc1OC | -9.5
81 | O=C1C=C(c2ccc(F)cc2OCc2ccccc2)C[C@@H](c2ccc(Cl)cc2)C1 | 6.91
82 | Cc1cc(C)c2sc(N(CCN(C)C)C(=O)c3c(F)cccc3F)nc2c1.Cl | -2.23
